Values joined by “and” are separate entries in the source; they are usually repeats but may differ in a detail not shown here. Equal values may be shown once. Results filed as inconclusive are left out. A structure can be active in one record and inactive in another. Active and inactive are the calls of the source. Unless noted, the call rests on the fitted dose curve; in most records, active means well fitted curve in the direction sought with a large enough effect; inconclusive means small, poorly fitted or top-dose-only effect, or another doubt; inactive means no such curve, though single readings can be large; an effect the other way counts as inactive or inconclusive.
Assays:
[1] = Cell Viability - NIH 3T3 (AID 541); conditions: NIH 3T3 cell viability, qHTS; activity change, negative = cytotoxicity: at 92.2 µM (top of the series); further: nearly all actives have a fitted effect of over 25% in size; further: potency means the concentration at half of the fitted maximal effect;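 on activity change, negative = cytotoxicity: plate controls were DMSO alone for no effect and tamoxifen positive control for full effect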
Method in brief: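 Mouse NIH 3T3 fibroblasts, 1000 cells/well, rested 5 hr at 37 °C, then exposed to compound for 40 hr at 37 °C in complete medium. Viability read as intracellular ATP by CellTiter-Glo luminescence; AC50 from Hill-equation fits of concentration-response data.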

[2] = MultiTox-Fluor Cytotoxicity Assay - LYMP1-002 - Dead Cells (AID 960); further: nearly all actives have a fitted effect of over 60% in size; further: potency means the concentration at half of the fitted maximal effect
Method in brief: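 Human lymphoblastoid LYMP1-002 cells, 2500/well, treated 16 h at 37 C; dead-cell protease cleavage of bis-AAF-R110 read by fluorescence (485/520); normalized to DMSO and 15 uM tetraoctylammonium bromide; AC50 from Hill fit.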

[3] = target: Glucocorticoid receptor (Homo sapiens) (UniProt P04150); assay: qHTS assay for small molecule agonists of glucocorticoid receptor signaling (AID 588532; active means well fitted curve in the direction sought with a large enough effect in the signal ratio, with a control signal flat; the % refers to the signal ratio;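 further: 100% = dexamethasone at 0.1 µM and 0% = DMSO only wells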); conditions: HeLa MMTV-bla, beta-lactamase ratio, agonist, 18 h; stronger effect = higher value; percent of dexamethasone control, DMSO zero
Chain of Glucocorticoid receptor (Homo sapiens) (P04150 whole entry, looked up): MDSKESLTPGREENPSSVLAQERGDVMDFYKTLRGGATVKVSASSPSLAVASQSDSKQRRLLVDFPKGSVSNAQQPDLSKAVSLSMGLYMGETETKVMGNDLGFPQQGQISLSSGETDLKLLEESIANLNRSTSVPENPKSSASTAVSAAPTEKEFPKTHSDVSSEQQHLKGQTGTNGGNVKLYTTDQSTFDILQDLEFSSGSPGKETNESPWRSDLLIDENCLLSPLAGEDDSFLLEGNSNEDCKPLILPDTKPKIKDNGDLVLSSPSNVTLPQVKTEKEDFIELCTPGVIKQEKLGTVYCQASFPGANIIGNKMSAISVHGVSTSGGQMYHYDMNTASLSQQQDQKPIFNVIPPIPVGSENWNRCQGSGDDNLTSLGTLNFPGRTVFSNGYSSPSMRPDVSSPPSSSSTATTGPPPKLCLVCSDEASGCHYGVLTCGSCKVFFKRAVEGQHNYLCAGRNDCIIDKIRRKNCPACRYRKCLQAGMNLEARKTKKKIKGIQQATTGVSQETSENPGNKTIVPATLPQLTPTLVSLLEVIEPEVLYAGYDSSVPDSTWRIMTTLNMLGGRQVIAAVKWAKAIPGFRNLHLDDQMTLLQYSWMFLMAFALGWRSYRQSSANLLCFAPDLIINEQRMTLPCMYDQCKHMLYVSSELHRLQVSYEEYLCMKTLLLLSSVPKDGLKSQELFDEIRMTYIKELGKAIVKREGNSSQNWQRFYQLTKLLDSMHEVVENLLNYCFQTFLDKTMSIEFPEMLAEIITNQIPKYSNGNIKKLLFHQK
Method in brief: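 MMTV-bla HeLa, beta-lactamase reporter; medium with 1% charcoal/dextran-stripped FBS; cpds up to 92 uM, 18 h, 37 C; CCF4 readout 460/530 nm; Hill fit → EC50, efficacy vs 0.1 uM dexamethasone = 100%.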

[4] = target: Vitamin D3 receptor (Homo sapiens) (UniProt P11473); assay: qHTS assay for small molecule antagonists of vitamin D receptor signaling (AID 588541; calls by dose curve;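 further: receptor activated by calcitriol during compound treatment; on the % scale 0 is the no-effect control and ±100 the full control effect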)
Chain of Vitamin D3 receptor (Homo sapiens) (P11473 whole entry, looked up): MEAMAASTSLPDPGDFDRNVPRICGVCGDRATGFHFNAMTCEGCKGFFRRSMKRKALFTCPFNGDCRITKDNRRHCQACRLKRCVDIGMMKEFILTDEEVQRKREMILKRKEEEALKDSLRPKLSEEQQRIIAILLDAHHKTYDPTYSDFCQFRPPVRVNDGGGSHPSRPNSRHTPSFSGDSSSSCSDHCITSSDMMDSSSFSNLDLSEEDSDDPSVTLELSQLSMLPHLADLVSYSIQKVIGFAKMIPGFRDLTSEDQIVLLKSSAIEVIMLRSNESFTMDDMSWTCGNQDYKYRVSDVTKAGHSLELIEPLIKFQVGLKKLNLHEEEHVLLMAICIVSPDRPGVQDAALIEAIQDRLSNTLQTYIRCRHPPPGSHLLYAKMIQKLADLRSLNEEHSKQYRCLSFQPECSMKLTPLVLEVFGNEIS
Method in brief: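 VDR-UAS-bla HEK293T cells (2000/well, 2% charcoal-stripped FBS) were treated with titrated compounds plus 1-alpha,25-dihydroxyvitamin D3 (50 nM or 3 nM final) for 16 h at 37 C. CCF4 beta-lactamase fluorescence was read; Hill fits gave IC50.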

[5] = target: Vitamin D3 receptor (Homo sapiens) (UniProt P11473); assay: qHTS assay for small molecule agonists of vitamin D receptor signaling (AID 588543; calls by dose curve;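 further: 0% = DMSO basal and 100% = reference agonist control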)
Method in brief: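 β-lactamase reporter, VDR-UAS-bla HEK293T, agonist mode. Cells plated 5 h at 37 °C, compound titration 16 h at 37 °C, CCF4 dye 2 h RT, ratio 460/530 nm. Hill fit → EC50, efficacy vs 50 nM 1α,25-(OH)2D3.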

[6] = qHTS assay for small molecule agonists of retinoid X receptor alpha signaling (AID 588544); conditions: HEK293T RXRa-UAS-bla, beta-lactamase reporter, 18 h; 530 nm emission
[7] = target: Thyroid hormone receptor beta (Homo sapiens) (UniProt P10828); assay: qHTS assay for small molecule agonists of thyroid hormone receptor beta signaling (AID 588545; calls by dose curve)
Chain of Thyroid hormone receptor beta (Homo sapiens) (P10828 whole entry, looked up): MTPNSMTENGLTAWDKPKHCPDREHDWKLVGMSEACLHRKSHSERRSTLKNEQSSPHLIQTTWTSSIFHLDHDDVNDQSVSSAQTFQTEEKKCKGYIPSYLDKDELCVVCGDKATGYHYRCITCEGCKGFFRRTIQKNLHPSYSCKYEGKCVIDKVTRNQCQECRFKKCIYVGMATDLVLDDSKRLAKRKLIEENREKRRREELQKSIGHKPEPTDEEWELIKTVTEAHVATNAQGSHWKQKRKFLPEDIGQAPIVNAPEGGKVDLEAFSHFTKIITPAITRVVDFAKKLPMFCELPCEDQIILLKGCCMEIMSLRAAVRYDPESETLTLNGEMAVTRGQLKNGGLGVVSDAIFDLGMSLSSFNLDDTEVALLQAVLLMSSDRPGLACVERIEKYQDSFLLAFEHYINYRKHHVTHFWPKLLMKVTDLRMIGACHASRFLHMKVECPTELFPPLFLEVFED
Method in brief: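 Cells (2500/well) were seeded, incubated 4 hrs at 37 C, dosed with a compound series, incubated 18 hrs, loaded with CCF4 dye for 2 hrs at RT, then read for fluorescence. Data were scaled between DMSO (0%) and 10 nM T3 (100%).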

[8] = qHTS assay for small molecule agonists of the antioxidant response element (ARE) signaling pathway (AID 651741; active means well fitted activation curve with a large enough effect in the signal ratio; the % refers to the signal ratio; further: potency means the concentration at half of the fitted maximal effect; on activation: % of control where 0% means no effect)
Method in brief: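 Compounds in DMSO are pinned onto HepG2 ARE-bla cells (2,000/well) that were preincubated 5 h; plates stay 16 h at 37 C, then beta-lactamase activity is detected with LiveBLAzer B/G substrate by fluorescence.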

[9] = target: Nuclear receptor ROR-gamma (Homo sapiens) (UniProt P51449); assay: qHTS assay for small molecule antagonists of the retinoid-related orphan receptor gamma (ROR-gamma) signaling pathway (AID 651802); further: nearly all actives have a fitted effect of over 60% in size; further: potency means the concentration at half of the fitted maximal effect
Chain of Nuclear receptor ROR-gamma (Homo sapiens) (P51449 whole entry, looked up): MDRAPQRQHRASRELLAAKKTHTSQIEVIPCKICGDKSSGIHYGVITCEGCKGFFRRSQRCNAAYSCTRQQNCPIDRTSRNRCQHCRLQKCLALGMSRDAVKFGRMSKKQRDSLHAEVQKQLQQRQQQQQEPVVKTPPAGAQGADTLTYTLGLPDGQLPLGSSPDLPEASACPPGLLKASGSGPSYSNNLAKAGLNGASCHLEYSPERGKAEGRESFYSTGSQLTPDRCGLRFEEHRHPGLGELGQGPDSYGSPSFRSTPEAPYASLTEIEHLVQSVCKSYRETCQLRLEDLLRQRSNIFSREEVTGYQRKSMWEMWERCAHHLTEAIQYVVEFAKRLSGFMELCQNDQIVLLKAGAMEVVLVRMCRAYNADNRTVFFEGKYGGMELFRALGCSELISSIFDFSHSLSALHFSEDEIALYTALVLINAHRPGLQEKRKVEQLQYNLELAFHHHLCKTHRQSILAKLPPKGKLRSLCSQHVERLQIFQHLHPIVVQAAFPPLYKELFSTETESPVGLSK
Method in brief: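 CHO cells with TET-inducible ROR-gamma and RORE-luciferase reporter, dosed then doxycycline-induced. After 16 h at 37C, One-Glo luminescence read; decreased signal indicates antagonism.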

[10] = qHTS assay for small molecule agonists of the antioxidant response element (ARE) signaling pathway measured by Nrf2-dependant transcriptional activity (AID 720636; active means well fitted curve in the direction sought with a large enough effect in the repeat runs; an effect the other way counts as inactive or inconclusive; further: potency means the concentration at half of the fitted maximal effect; on activation: % of control where 0% means no effect)
Method in brief: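 Nrf2-dependent transcription read as ONE-Glo luciferase signal from ARE-luc HepG2 reporter cells after 16 hr compound treatment at 37 C, 5% CO2, in assay medium with 1% dialyzed FBS.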

[11] = qHTS assay for small molecule activators of the human pregnane X receptor (PXR) signaling pathway (AID 720659; call rule not given here; further: 0% is about no effect)
[12] = target: Mitogen-activated protein kinase 10 (Mus musculus) (UniProt Q61831); assay: JNK3 AlphaScreen Assay (AID 530; active means well fitted curve in either direction with a large enough effect, not every such curve was filed as active;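 further: kinase came from lysate of stimulated human HepG2 cells; signal reports phosphorylation of biotinylated GST-cJun 1-79 at Ser73 with 10 µM ATP; on the % scale 0 is the no-effect control and ±100 the full control effect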)
Method in brief: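 Inhibitors reduce antibody binding to phosphorylated biotin-cJun, lowering AlphaScreen luminescence. Lysates from HepG2 cells pre-activated by IL-1beta plus TNF-alpha supplied JNK3; compounds were titrated.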

[13] = target: Cytochrome P450 3A4 (Homo sapiens) (UniProt P08684); assay: qHTS Assay for Inhibitors and Substrates of Cytochrome P450 3A4 (AID 884); further: nearly all actives have a fitted effect of over 50% in size; further: potency means the concentration at half of the fitted maximal effect
Chain of Cytochrome P450 3A4 (Homo sapiens) (P08684 whole entry, looked up): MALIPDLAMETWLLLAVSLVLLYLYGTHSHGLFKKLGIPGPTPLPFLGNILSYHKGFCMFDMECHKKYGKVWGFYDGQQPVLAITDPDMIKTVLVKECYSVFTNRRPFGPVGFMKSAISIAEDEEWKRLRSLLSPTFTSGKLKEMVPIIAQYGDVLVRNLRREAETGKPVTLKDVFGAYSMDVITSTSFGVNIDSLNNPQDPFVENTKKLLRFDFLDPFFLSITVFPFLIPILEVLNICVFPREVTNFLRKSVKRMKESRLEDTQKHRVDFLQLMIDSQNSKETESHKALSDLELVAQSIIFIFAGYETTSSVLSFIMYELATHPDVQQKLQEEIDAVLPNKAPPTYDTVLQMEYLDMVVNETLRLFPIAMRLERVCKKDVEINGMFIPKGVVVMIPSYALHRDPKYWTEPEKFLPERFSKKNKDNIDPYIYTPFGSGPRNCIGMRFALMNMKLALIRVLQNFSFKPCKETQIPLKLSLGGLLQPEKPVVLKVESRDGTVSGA
Method in brief: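 20 nM human CYP3A4 with 25 uM Luciferin-PPXE (at KM) in 200 mM KPO4, preincubated 10 min with compound; NADPH regeneration started a 60 min RT reaction. Luciferin detected by luminescence, normalized to 57 uM ketoconazole as full inhibition.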

[14] = Cell Viability - LYMP2-019 (AID 973);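 further: cells exposed to compound for 24 h at 37 °C; nearly all actives have a fitted effect of over 55% in size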; further: potency means the concentration at half of the fitted maximal effect;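 on activity change, negative = cytotoxicity: 0% = DMSO alone and full effect = 92 µM tetraoctylammonium bromide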
Method in brief: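 Human lymphoblastoid LYMP2-019 cells (2500/well) preincubated 5 h at 37 C, then treated 24 h at 37 C in complete medium. Viability by CellTiter-Glo ATP luminescence after 30 min at room temperature; AC50 from Hill fits.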

[15] = target: Voltage-gated inwardly rectifying potassium channel KCNH2 (Homo sapiens) (UniProt Q12809); assay: qHTS Assay for Small Molecule Inhibitors of the Human hERG Channel Activity (AID 588834);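 further: lower thallium flux fluorescence means stronger hERG block; nearly all actives have a fitted effect of over 50% in size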; further: potency means the concentration at half of the fitted maximal effect
Chain of Voltage-gated inwardly rectifying potassium channel KCNH2 (Homo sapiens) (Q12809 whole entry, looked up): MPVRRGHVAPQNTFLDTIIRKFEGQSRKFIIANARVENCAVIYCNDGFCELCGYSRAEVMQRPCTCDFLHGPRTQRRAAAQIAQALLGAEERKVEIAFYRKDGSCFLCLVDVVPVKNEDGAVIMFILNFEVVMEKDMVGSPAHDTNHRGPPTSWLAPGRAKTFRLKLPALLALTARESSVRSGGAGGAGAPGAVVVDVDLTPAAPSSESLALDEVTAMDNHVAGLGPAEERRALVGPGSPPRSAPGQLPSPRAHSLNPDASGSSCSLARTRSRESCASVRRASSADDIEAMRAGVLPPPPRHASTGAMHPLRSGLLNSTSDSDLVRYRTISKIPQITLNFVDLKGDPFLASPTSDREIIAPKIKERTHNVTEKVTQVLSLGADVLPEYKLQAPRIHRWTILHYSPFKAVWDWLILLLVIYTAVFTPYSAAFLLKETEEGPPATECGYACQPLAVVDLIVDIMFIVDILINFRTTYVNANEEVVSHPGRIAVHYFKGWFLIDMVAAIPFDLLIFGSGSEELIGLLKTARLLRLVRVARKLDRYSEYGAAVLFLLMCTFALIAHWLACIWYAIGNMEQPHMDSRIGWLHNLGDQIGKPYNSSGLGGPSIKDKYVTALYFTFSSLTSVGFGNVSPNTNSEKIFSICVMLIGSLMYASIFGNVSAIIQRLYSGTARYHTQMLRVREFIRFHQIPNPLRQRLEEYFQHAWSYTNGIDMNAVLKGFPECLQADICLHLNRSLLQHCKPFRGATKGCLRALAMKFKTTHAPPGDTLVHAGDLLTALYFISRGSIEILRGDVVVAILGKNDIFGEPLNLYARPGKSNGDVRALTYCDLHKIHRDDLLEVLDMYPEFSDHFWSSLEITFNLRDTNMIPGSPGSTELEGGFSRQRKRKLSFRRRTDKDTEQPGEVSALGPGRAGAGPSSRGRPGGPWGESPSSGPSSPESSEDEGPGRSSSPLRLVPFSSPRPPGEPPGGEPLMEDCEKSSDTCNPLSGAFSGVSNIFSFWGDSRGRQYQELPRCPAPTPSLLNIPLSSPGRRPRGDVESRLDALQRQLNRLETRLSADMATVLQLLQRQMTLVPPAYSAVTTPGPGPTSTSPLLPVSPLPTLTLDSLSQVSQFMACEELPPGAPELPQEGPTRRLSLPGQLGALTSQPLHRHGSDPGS
Method in brief: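 Concentration-response qHTS measuring drop in thallium-sensitive dye signal. U2OS cells carrying BacMam hERG; compound exposure ~10 min, then stimulation buffer and 2 min read at 1 sec intervals.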

[16] = qHTS assay for small molecule activators of the nuclear factor-kappa B (NF-kB) signaling pathway (AID 651749; active means well fitted activation curve with a large enough effect in the signal ratio; the % refers to the signal ratio; further: % of control where 0% means no effect); conditions: NF-kB-bla ME-180 cells, beta-lactamase FRET ratio, 16 h; stronger effect = higher value
Method in brief: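 Screening used 2,000 ME-180 reporter cells per well exposed to pinned compound (23 nL) or DMSO; after 16 hr at 37C, beta-lactamase expression under NF-kB control was assessed through FRET.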

[17] = qHTS assay for cell viability of the p53RE-bla HCT-116 cell line (AID 743292); further: on the % scale 0 is the no-effect control and ±100 the full control effect; nearly all actives have a fitted effect of over 55% in size
Method in brief: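 ATP-based luminescent viability (CellTiter-Glo, 30 min RT) after 16 h compound treatment at 37 C of p53RE-bla HCT-116 cells, seeded at 4,000 cells/well and rested 5 h before dosing.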

[18] = Cell Viability - Jurkat (AID 426;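 active means dose-dependent loss of cell ATP signal giving a full or clear fitted curve, ranked by lower potency value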; further: potency means the concentration at half of the fitted maximal effect); conditions: qHTS
Method in brief: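 Jurkat (Clone E6-1) cells, 5000/well in complete medium, exposed to compounds for 40 hr at 37C; intracellular ATP measured by CellTiter-Glo luminescence after 20 min at room temperature. AC50 from Hill fits.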

[19] = Cell Viability - LYMP2-009 (AID 968);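 further: cells exposed to compound for 24 h at 37 °C; nearly all actives have a fitted effect of over 55% in size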; further: potency means the concentration at half of the fitted maximal effect
[20] = target: Tumor necrosis factor (Homo sapiens) (UniProt P01375); assay: qHTS assay to identify small molecules that stimulate Tumor Necrosis Factor-alpha (TNF-alpha) secretion (AID 651757; active means well fitted curve in the direction sought with a large enough effect in the signal ratio; the % refers to the signal ratio; further: 0% is about no effect)
Chain of Tumor necrosis factor (Homo sapiens) (P01375 whole entry, looked up): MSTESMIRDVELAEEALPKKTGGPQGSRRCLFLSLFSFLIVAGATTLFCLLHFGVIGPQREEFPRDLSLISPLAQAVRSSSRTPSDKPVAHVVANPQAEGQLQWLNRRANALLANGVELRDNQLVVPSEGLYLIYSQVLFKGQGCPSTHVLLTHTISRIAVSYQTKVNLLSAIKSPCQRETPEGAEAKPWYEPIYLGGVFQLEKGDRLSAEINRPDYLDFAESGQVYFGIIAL
Method in brief: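 THP-1 cells (3000/well) exposed to compounds 17 hrs at 37 C. Secreted TNF-alpha detected by HTRF with cryptate- and XL665-labeled anti-TNF-alpha antibodies after 3 hr at room temperature.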

Cc1c(C(=O)O)c(O)cc2c1C(=O)c1c(O)c([C@H]3O[C@H](CO)[C@@H](O)[C@H](O)[C@H]3O)c(O)c(O)c1C2=O
-6.4%: max response [6]
inactive: Potency [2] | activation [3] -7.96% | Potency [4] | Potency [5] | Potency [7] | Potency [8] | Potency [10] | outcome [11]
active: activity change, negative = cytotoxicity [1] -80.4% | Potency [9] 26.6 µM

Nc1ccc(N)c(Cl)c1
inactive: Potency [12] | Potency [2] | Potency [14] | Potency [4] | Potency [5] | Potency [7] | Potency [15] | Potency [9] | outcome [11]
active: Potency [1] 31.6 µM | Potency [13] 10 µM | Potency [8] 23.7 µM
15.5%: max response [6]

CN(C)c1ccc(C(=N)c2ccc(N(C)C)cc2)cc1
inactive: Potency [12] | activation [3] 2.53% | Potency [4] | Potency [5] | Potency [7] | activation [16] 3.33% | Potency [17]
active: Potency [2] 15.8 µM | Potency [15] 15.8 µM | Potency [9] 5.31 µM

C/C=C/C=C/C=O
-9.87%: max response [6]
inactive: Potency [12] | Potency [13] | Potency [2] | activation [3] -0.282% | Potency [5] | Potency [7] | Potency [15] | activation [16] -1.3% | Potency [20] | Potency [10] | outcome [11]
active: Potency [18] 29.4 µM | activity change, negative = cytotoxicity [1] -142% | Potency [19] 39.8 µM | Potency [14] 39.8 µM | Potency [8] 37.6 µM

Cc1ccc(S(N)(=O)=O)cc1
-3.23% and -4.03%: max response [6]
inactive: Potency [18] > 92 µM | Potency [13] | Potency [2] | Potency [19] | Potency [14] | activation [3] 1.06% and -7.61% | Potency [4] | Potency [5] | Potency [7] | Potency [15] | activation [16] 1.55% and -0.345% | Potency [10] | Potency [17] | outcome [11]
inactive and 68.6 µM (active): Potency [8]

Cc1ccc(O)c(N)c1
inactive: Potency [12] | Potency [13] | Potency [2] | activation [3] 4.97% | Potency [7] | Potency [15] | Potency [17]
active: activity change, negative = cytotoxicity [1] -124% | Potency [14] 39.8 µM | Potency [8] 16.8 µM | Potency [10] 42.2 µM
23.6%: max response [6]

Cc1c2ccccc2c(C)c2c1ccc1ccccc12
inactive: Potency [19] | Potency [14] | Potency [15] | Potency [20] | Potency [10] | Potency [17]
active: Potency [18] 36.6 µM | activity change, negative = cytotoxicity [1] -137% | Potency [2] 25.1 µM | Potency [8] 10.6 µM and 24.3 µM | Potency [9] 13.3 µM

Oc1ccc(O)c2c(O)cccc12
inactive: Potency [12] | activity change, negative = cytotoxicity [1] -29% | Potency [13] | Potency [2] | activation [3] -3.75% | Potency [5] | Potency [7] | Potency [15] | Potency [17] | outcome [11]
active: Potency [18] 30 µM | Potency [8] 42.2 µM | Potency [9] 66.8 µM
-16.7%: max response [6]

CCOc1ccc2nc(N)sc2c1
1.63%: max response [6]
inactive: activity change, negative = cytotoxicity [1] -15.3% | Potency [2] | Potency [19] | Potency [14] | activation [3] -9.89% | Potency [7] | activation [16] -0.893%

O=C(OCC1CO1)C1CCCCC1C(=O)OCC1CO1 (stereo unspecified)
inactive: Potency [12] | activity change, negative = cytotoxicity [1] -15% | activation [3] 2.8% | Potency [15] | Potency [20] | Potency [9] | Potency [17] | outcome [11]
active: Potency [8] 42.2 µM

Source: PubChem BioAssay (NCATS)
